Holding throughout (experiment): NCI-60 one-dose screen, 48 h (100 = growth as untreated, 0 = no growth, -100 = all killed)
Common to all, as to settings: 10 µM unless noted

Test [1] has as its system SK-MEL-2 melanoma.
For test [2], the system named is EKVX NSCLC.
In test [3] the test system is SN12C renal.
For test [4], the system named is UO-31 renal.
Test [5] relates to TK-10 renal.
Test [6] concerns ACHN renal.
Test [7] has as its system CAKI-1 renal.
Test [8] has as its system A498 renal.
Test [9] deals with CCRF-CEM leukemia.
Test [10] relates to MOLT-4 leukemia.
Test [11] relates to SR leukemia.
Test [12] concerns RPMI-8226 leukemia.
The subject of test [13] is OVCAR-5 ovarian.
For test [14], the system named is OVCAR-4 ovarian.
Test [15] relates to SK-OV-3 ovarian.
Test [16] has as its system IGROV1 ovarian.
The test system of test [17] is OVCAR-3 ovarian.
Test [18] concerns HS 578T breast.
Test [19] has as its system NCI/ADR-RES ovarian.
The subject of test [20] is OVCAR-8 ovarian.

Compounds without any hit were thinned out: in the full panel of roughly 83,000, 20% have a hit.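 Single-dose data. Exposure time 48 hours. Values below 10 considered active.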 Unmarked numbers belong to inactive results. Activity calls are given as the source filed them.

Take `COc1ccc(C2Nc3c(c(C(C)(C)C)nn3-c3ccccc3)C(=O)CS2)cc1` (configuration not stated): the growth in test [1] was 98.8%; in [2] it was 93.9%; in test [3], 99.8%; in [4] it was 72%; in test [5], 100%; in test [6], 99.9%. In addition, the growth in test [7] was 81.9%; in [8], 113%; in [9], 83.9%; in test [10], 75.7%; in test [11], 87%; in test [12], 82.7%. Also, the growth was 108% in test [13]; 114% in test [14]; 106% in test [15]; 84.3% in test [16]; 101% in test [17]; 118% in [18]. Further, in [19], the growth is 94.8%.

Regarding `COc1ccc(-c2cc(C(=O)N=Nc3c(O)[nH]c4ccc(Br)cc34)no2)cc1`, the growth in test [1] is 97.6%; in test [2] it was 94.4%; in [3] it was 93.6%; in test [4], 77.6%; in [5], 124%; in [6], 98.2%. For the same compound, the growth in test [7] is 84.1%; in test [8] it was 99.6%; in test [9] it was 102%; in [10], 101%; in test [12], 107%; in test [20], 99.8%. The growth is 99.8% in test [13]; 103% in test [14]; 95.2% in test [15]; 100% in test [16]; 108% in [17]; 95.7% in test [18]. Further, the growth in [19] was 97.4%.

Turning to `CCC(=O)c1ccc(Cl)s1`, the growth is 102% in test [1]; 117% in [2]; 101% in [3]; 98% in [4]; 103% in test [5]; 107% in [6]. In addition, the growth was 102% in test [7]; 98.4% in test [8]; 101% in [9]; 94% in test [10]; 104% in [12]; 101% in test [20]. The growth is 105% in test [13]; 109% in test [14]; 114% in [15]; 118% in [16]; 112% in [17]; 103% in test [18]. Moreover, the growth in [19] is 104%.

Turning to `CCCCC/C(C=C(C#N)C#N)=C/c1ccccc1`, the growth in test [1] is 82.4%; in test [2], 106%; in test [3], 81.1%; in [4], 34.7%; in test [5], 105%; in test [6], 41.6%. Besides, the growth was 81.4% in test [7]; 112% in test [8]; 13.9% in test [9]; 13.4% in test [10]; 7.75% (active) in test [11]; -14.1% (active) in test [12]. For the same compound, the figures for the growth in test [20], in [14] and in test [19] were 12.3%, 86.4% and 65%, respectively.

Regarding `c1ccc(Cn2cc(-c3nc4ccccc4s3)c3cccnc32)cc1`, the growth in test [1] is 102%; in test [2], 80.5%; in test [3] it was 94.5%; in test [4], 76.7%; in [5], 118%; in [6] it was 105%. Further, the growth is 92.9% in [7]; 104% in test [8]; 112% in test [9]; 105% in [10]; 112% in test [11]; 99.9% in test [12]. Further, the growth is 103% in [13]; 90.9% in test [14]; 96.1% in test [15]; 94.3% in test [16]; 95.6% in test [17]; 110% in [18]. In addition, in test [19], the growth is 98.6%.

Regarding `COc1cccc(-c2nc3sccn3c2-c2ccnc(NCCNS(=O)(=O)c3ccc(F)cc3)c2)c1`, the growth in test [1] is 21.3%; in test [2], 28.2%; in [3], 27.1%; in test [4], 16.7%; in [5] it was 46.5%; in [6] it was 13%. The growth in test [7] is 18.4%; in [8], 18.2%; in [9], 14.2%; in [10], 7.99% (active); in test [12], -14.1% (active); in test [20] it was 20.1%. The growth in test [13] was 49.3%; in [14], 22.3%; in [15], 43.7%; in [16] it was 28.6%; in [17], 42%; in test [18], 52.4%. In test [19], the growth is 10.7%.

With `O=C(N=Nc1c(O)[nH]c2ccccc12)c1cc(-c2ccccc2)on1`, the growth was 108% in [1]; 92% in test [2]; 96% in test [3]; 85.4% in [4]; 123% in test [5]; 97.2% in test [6]. For the same compound, the growth is 86.7% in test [7]; 103% in test [8]; 107% in test [9]; 104% in test [10]; 112% in test [12]; 102% in test [20]. For the same compound, the growth in [13] is 99.8%; in [14], 104%; in test [15], 116%; in [16] it was 104%; in test [17] it was 111%; in test [18], 96.7%. Further, the growth in test [19] is 105%.

With `CC(O)CN1CC(O)=C(c2nc3ccccc3s2)C1=N` (configuration not stated), the growth in test [1] was 95.1%; in test [2] it was 108%; in [3] it was 103%; in test [4] it was 90.3%; in [5] it was 131%; in test [6], 228%. Besides, the growth was 101% in test [7]; 116% in [8]; 97.4% in [9]; 103% in test [10]; 93.1% in test [11]; 101% in [12]. In addition, the growth in test [13] is 93.9%; in test [14] it was 106%; in test [15], 113%; in test [16], 99%; in [17], 117%; in test [19] it was 85.1%.

The record behind these values is PubChem BioAssay (NCI).
